# Laboratory results as given in PubChem BioAssay.
# For part of these data: Entries with a potency or affinity are not part of this list. Active and inactive are the calls of the source.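 Rule for the calls, unless noted: active = fluorescence ratio normalized to control raised more than 50% in primary screen plus both repeat runs; inactive = the rest.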
# Legend:
# [1] = tested on: TRPC4 beta (transient receptor potential cation channel C4), mouse; assay: activators of mouse TRPC4 channel, confirmation, cell-based, Fluo4 calcium, HEK293 TRPC4beta/mu-opioid, duplicates, 10 µM (AID 2426); conditions: Fluo4 calcium fluorescence, at 10 µM; active compounds read high;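 for activation: percent rise of integrated ratio over buffer wells lacking compound which define 0%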
# [2] = tested on: transient receptor potential cation channel C4 beta (TRPC4), mouse; assay: activators of mouse TRPC4 channel, confirmation, cell-based, second round, Fluo4, HEK293 TRPC4beta/mu-opioid, 1 µM (AID 2461;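 active = primary screen active and over 50% activation in each of two duplicate runs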;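 for activation: 0% = wells without test compound as baseline of integrated fluorescence ratio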); conditions: Fluo4 calcium fluorescence, at 1 µM; active compounds read high
# [3] = tested on: TRPC4 (transient receptor potential cation channel C4 beta), mouse; assay: positive allosteric modulators of mouse TRPC4, confirmation, cell-based, second round, Fluo-4, HEK293 TRPC4beta/mu-opioid, 1 µM (AID 2554;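 active = primary screen hit whose fluorescence ratio, in both repeats, exceeds the weak agonist control mean by 3 SD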); conditions: DAMGO EC20, Fluo-4 calcium flux, at 1 µM; active compounds read high
# [4] = tested on: TRPC4 beta (transient receptor potential cation channel C4), mouse; assay: positive allosteric modulators of mouse TRPC4, confirmation, cell-based, Fluo-4, HEK293 TRPC4beta/mu-opioid (AID 2555;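 active = primary screen hit whose calcium fluorescence ratio, in both repeats, exceeds the weak agonist control mean by 3 SD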); conditions: DAMGO EC20, Fluo-4 calcium flux, at 10 µM; active compounds read high
# [5] = biological target: Short transient receptor potential channel 4 (Mus musculus) (UniProt Q9QUQ5); assay: inhibitors of mouse TRPC4 channel, confirmation, cell-based, Fluo4, HEK293 TRPC4beta/mu-opioid (AID 2636;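 active = calcium signal cut by more than 3 SD below the full-agonist control yet still positive, in both repeats and the earlier primary screen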); conditions: DAMGO, Fluo4 calcium flux, at 10 µM; active compounds read high
# [6] = biological target: Short transient receptor potential channel 4 (Mus musculus) (UniProt Q9QUQ5); assay: inhibitors of mouse TRPC4 channel, confirmation, cell-based, second round, Fluo4, HEK293 TRPC4beta/mu-opioid, 1 µM (AID 2637;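 active = calcium signal ratio cut to more than 3 SD under the fully stimulated control mean yet still positive, in both repeats and the primary screen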); conditions: Fluo4 calcium flux, DAMGO, at 1 µM; active compounds read high
# [7] = biological target: Short transient receptor potential channel 4 (Mus musculus) (UniProt Q9QUQ5); assay: TRPC4 positive allosteric modulators, dose response, cell-based, HEK293 TRPC4/mu-opioid, Fluo-4 calcium, EC20 DAMGO (AID 434941;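 active = earlier screen potentiator hit that boosts the TRPC4 ion channel at some dose, with a dose response; inactive = no potentiation, no dose response, or not a prior hit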;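 note: calcium entry triggered by an EC20 dose of DAMGO at the co-expressed mu-opioid receptor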)
# [8] = biological target: Short transient receptor potential channel 4 (Mus musculus) (UniProt Q9QUQ5); assay: mouse TRPC4 channel inhibitors, dose response, cell-based, HEK293 TRPC4/mu-opioid, Fluo-4 calcium (AID 434942;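 active = primary screen inhibitor hit that blocks the TRPC4 channel at some tested dose, yielding a dose curve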)
# [9] = biological target: Short transient receptor potential channel 6 (Mus musculus) (UniProt Q61143); assay: inhibition of mouse TRPC6 channel, confirmation, selectivity assay for TRPC4 inhibitor project, cell-based, HEK293, membrane potential dye, duplicate (AID 434948;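 active = active in primary screen and both duplicates, each dropping signal beyond three positive-control SD with fluorescence still positive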); conditions: HEK293 TRPC6, membrane potential dye fluorescence, at 10 µM, stimulated with maximal-effect acetylcholine; active compounds read high
# [10] = biological target: Short transient receptor potential channel 6 (Mus musculus) (UniProt Q61143); assay: activation of mouse TRPC6 channel, confirmation, selectivity assay for TRPC4 activator project, cell-based, HEK293, membrane potential dye, duplicate (AID 434950;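 active = membrane potential signal rise above negative control mean plus 3 SD in both duplicates, also active in the earlier TRPC4 screen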;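 for activation: 0% = buffer only wells and 100% = acetylcholine maximal-effect wells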); conditions: HEK293 TRPC6, membrane potential fluorescence, at 10 µM; active compounds read high
# [11] = biological target: Short transient receptor potential channel 6 (Mus musculus) (UniProt Q61143); assay: TRPC6 potentiation by TRPC4 potentiator hits, confirmation, selectivity assay for TRPC4 potentiator project, HEK293 cells, membrane potential dye, duplicate (AID 434952;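 active = compound raising the membrane signal above positive-control mean plus 3 SD in both repeats, and a primary screen hit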); conditions: HEK293 TRPC6, membrane potential dye fluorescence, at 10 µM, maximal acetylcholine added after compound; active compounds read high
# [12] = biological target: Short transient receptor potential channel 4 (Mus musculus) (UniProt Q9QUQ5); assay: calcium flux activators in TRPC4/5HT1a cells, counter-screen for TRPC4 activator project, cell-based, second counter screen, HEK293 TRPC4/5HT1a, Fluo-4 (AID 434977;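 active = calcium signal rise above buffer-control mean plus 5 SD in both duplicates, and also a hit in the primary screen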;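 for activation: plate controls were assay buffer for no effect and maximal serotonin response for full effect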); conditions: Fluo-4 calcium flux, at 10 µM; active compounds read high
# [13] = calcium flux inhibitors in TRPC4/5HT1a cells, confirmation, counter-screen for TRPC4 inhibitor project, cell-based, second counter screen, HEK293 TRPC4/5HT1a, Fluo-4 (AID 434978;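 active = primary screen active whose calcium signal fell more than 3 SD beyond the full-serotonin control mean in both duplicate plates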;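 note: serotonin given first at submaximal then at maximal dose after compound preincubation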); conditions: Fluo-4 calcium flux, at 10 µM, serotonin added to trigger calcium flux; active compounds read high
# [14] = tested on: TRPC4 (mouse), co-expressed with 5HT1a in HEK293; assay: calcium flux potentiators in TRPC4/5HT1a cells, confirmation, counter-screen for TRPC4 potentiator project, cell-based, second counter screen, HEK293 TRPC4/5HT1a, Fluo-4 (AID 434979;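 active = signal rise over 3 SD above mean of control wells given weak agonist, in both repeats and first screen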); conditions: Fluo-4 calcium flux, at 10 µM, serotonin added at its EC20 dose; active compounds read high
# [15] = calcium flux activation in mu-opioid HEK293 cells, confirmation, counter-screen for TRPC4 activator project, cell-based, HEK293 mu-opioid receptor line (AID 449723;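 active = hit in primary screen, with calcium signal over 5 SD above buffer well mean in both duplicates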;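 note: counter screen cells carry the mu-opioid receptor alone and lack TRPC4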); conditions: Fluo-4 calcium fluorescence, at 10 µM; active compounds read high
# [16] = calcium flux enhancement in mu-opioid HEK293 cells, confirmation, counter-screen for TRPC4 allosteric potentiator project, cell-based, HEK293 mu-opioid receptor line (AID 449724;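 active = calcium signal rise more than 3 SD above the low-dose agonist control mean, in both duplicate plates and the primary screen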); conditions: Fluo-4 calcium flux, at 10 µM, compound added before EC20 DAMGO stimulus; active compounds read high
# Short transient receptor potential channel 6 (Mus musculus), sequence (Q61143 whole entry, looked up): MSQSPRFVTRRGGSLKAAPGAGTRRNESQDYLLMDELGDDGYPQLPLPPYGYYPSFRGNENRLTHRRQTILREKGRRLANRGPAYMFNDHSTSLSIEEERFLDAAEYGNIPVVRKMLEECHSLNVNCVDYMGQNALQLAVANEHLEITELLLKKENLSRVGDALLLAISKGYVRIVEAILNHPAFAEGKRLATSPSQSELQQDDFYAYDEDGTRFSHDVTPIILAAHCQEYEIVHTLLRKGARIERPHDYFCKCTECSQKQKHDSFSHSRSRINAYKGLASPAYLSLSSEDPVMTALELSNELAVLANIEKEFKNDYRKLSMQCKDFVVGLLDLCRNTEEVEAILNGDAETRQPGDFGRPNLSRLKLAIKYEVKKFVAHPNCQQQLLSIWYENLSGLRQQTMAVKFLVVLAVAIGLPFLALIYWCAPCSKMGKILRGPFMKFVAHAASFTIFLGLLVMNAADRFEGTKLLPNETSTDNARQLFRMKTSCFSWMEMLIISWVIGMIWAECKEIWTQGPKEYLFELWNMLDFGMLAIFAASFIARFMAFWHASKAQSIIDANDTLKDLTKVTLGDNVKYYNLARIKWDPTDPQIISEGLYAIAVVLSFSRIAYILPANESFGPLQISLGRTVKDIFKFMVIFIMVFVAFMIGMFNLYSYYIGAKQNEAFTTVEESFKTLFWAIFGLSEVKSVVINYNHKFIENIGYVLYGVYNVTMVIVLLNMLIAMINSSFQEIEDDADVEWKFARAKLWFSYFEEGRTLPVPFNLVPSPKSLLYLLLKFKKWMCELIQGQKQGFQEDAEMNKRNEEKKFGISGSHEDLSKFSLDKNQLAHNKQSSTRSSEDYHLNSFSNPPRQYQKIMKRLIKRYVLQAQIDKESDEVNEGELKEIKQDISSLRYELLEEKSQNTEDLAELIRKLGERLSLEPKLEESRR
# Short transient receptor potential channel 4 (Mus musculus), sequence (Q9QUQ5 whole entry, looked up): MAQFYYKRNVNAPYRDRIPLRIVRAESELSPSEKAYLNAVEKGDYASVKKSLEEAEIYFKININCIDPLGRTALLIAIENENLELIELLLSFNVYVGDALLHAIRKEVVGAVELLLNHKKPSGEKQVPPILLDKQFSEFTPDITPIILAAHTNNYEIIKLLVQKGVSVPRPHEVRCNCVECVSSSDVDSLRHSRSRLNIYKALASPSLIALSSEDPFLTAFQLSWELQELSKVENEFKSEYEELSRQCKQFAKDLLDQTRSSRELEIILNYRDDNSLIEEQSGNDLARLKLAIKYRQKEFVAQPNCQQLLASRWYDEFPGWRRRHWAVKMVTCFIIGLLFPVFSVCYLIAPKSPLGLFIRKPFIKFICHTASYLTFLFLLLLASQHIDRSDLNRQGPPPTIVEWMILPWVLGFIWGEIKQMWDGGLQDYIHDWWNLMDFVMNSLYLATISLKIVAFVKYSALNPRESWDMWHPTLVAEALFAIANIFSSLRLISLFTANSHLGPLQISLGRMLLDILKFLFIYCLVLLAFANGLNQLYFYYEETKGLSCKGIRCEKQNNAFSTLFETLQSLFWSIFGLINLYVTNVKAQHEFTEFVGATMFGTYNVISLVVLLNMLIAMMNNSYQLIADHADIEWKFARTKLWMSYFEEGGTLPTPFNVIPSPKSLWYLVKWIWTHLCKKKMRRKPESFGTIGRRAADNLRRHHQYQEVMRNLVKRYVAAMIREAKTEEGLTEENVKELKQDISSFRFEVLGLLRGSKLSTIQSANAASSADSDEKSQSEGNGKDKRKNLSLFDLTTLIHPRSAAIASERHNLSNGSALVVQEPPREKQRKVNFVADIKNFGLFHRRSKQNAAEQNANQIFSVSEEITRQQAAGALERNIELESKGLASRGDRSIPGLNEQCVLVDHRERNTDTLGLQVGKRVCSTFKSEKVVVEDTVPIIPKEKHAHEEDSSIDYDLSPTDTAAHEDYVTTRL
compound,measurement,setting,value
CCC1(c2ccc(F)cc2)NC(=O)N(CC(=O)c2cc(C)n(C3CC3)c2C)C1=O (stereo not given),outcome,[1],inactive
same,outcome,[2],inactive
same,outcome,[3],inactive
same,potentiation,[4],16% (active)
same,outcome,[5],inactive
same,outcome,[6],inactive
same,outcome,[7],inactive
same,outcome,[8],inactive
same,outcome,[9],inactive
same,outcome,[10],inactive
same,outcome,[11],inactive
same,activation,[12],27% (active)
same,outcome,[13],inactive
same,potentiation,[14],24.5% (active)
same,activation,[15],13.8% (active)
same,outcome,[16],inactive
CCOC(=O)C1(CCOc2ccccc2)CCN(Cc2cnc(C)s2)CC1,activation,[1],66% (active)
same,outcome,[2],inactive
same,outcome,[3],inactive
same,outcome,[4],inactive
same,outcome,[5],inactive
same,outcome,[6],inactive
same,outcome,[7],inactive
same,outcome,[8],inactive
same,outcome,[9],inactive
same,activation,[10],59.5% (active)
same,outcome,[11],inactive
same,activation,[12],5.79% (active)
same,outcome,[13],inactive
same,outcome,[14],inactive
same,outcome,[15],inactive
same,outcome,[16],inactive
CCOC(=O)C1(CCOc2ccccc2)CCN(Cc2ccc(NC(C)=O)cc2)CC1,activation,[1],146% (active)
same,activation,[2],68% (active)
same,outcome,[3],inactive
same,outcome,[4],inactive
same,outcome,[5],inactive
same,outcome,[6],inactive
same,outcome,[7],inactive
same,outcome,[8],inactive
same,outcome,[9],inactive
same,activation,[10],51% (active)
same,outcome,[11],inactive
same,outcome,[12],inactive
same,outcome,[13],inactive
same,outcome,[14],inactive
same,outcome,[15],inactive
same,outcome,[16],inactive
Cc1cc(C)c(C)c(OCCCN(C)C)c1,activation,[1],152% (active)
same,activation,[2],95% (active)
same,outcome,[3],inactive
same,outcome,[4],inactive
same,outcome,[5],inactive
same,outcome,[6],inactive
same,outcome,[7],inactive
same,outcome,[8],inactive
same,outcome,[9],inactive
same,activation,[10],67.5% (active)
same,outcome,[11],inactive
same,activation,[12],47.6% (active)
same,outcome,[13],inactive
same,potentiation,[14],15.7% (active)
same,outcome,[15],inactive
same,outcome,[16],inactive
CN(C)c1ccc(NC(=S)N2CCN(c3ncc(C(F)(F)F)cc3Cl)CC2)cc1,activation,[1],112% (active)
same,outcome,[2],inactive
same,outcome,[3],inactive
same,outcome,[4],inactive
same,outcome,[5],inactive
same,outcome,[6],inactive
same,outcome,[7],inactive
same,outcome,[8],inactive
same,outcome,[9],inactive
same,activation,[10],27.5% (active)
same,outcome,[11],inactive
same,activation,[12],54.3% (active)
same,outcome,[13],inactive
same,outcome,[14],inactive
same,outcome,[15],inactive
same,outcome,[16],inactive
CCOC(=O)C1CCCN(C(c2ccccn2)c2c(C)[nH]c3ccccc23)C1 (stereo not given),activation,[1],208% (active)
same,outcome,[2],inactive
same,outcome,[3],inactive
same,outcome,[4],inactive
same,outcome,[5],inactive
same,outcome,[6],inactive
same,outcome,[7],inactive
same,outcome,[8],inactive
same,outcome,[9],inactive
same,activation,[10],31% (active)
same,outcome,[11],inactive
same,activation,[12],34% (active)
same,outcome,[13],inactive
same,outcome,[14],inactive
same,outcome,[15],inactive
same,outcome,[16],inactive
Fc1ccc(C2CCNCC2COc2ccc3c(c2)OCO3)cc1 (stereo not given),activation,[1],202% (active)
same,outcome,[2],inactive
same,outcome,[3],inactive
same,outcome,[4],inactive
same,outcome,[5],inactive
same,outcome,[6],inactive
same,outcome,[7],inactive
same,outcome,[8],inactive
same,outcome,[9],inactive
same,outcome,[10],inactive
same,outcome,[11],inactive
same,activation,[12],26.8% (active)
same,outcome,[13],inactive
same,outcome,[14],inactive
same,activation,[15],15.8% (active)
same,outcome,[16],inactive
CCOc1ccccc1CN1CCNC(=O)C1CC(=O)NCCc1ccccn1 (stereo not given),outcome,[1],inactive
same,outcome,[2],inactive
same,outcome,[3],inactive
same,outcome,[4],inactive
same,outcome,[5],inactive
same,outcome,[6],inactive
same,outcome,[7],inactive
same,outcome,[8],inactive
same,outcome,[9],inactive
same,activation,[10],23.5% (active)
same,outcome,[11],inactive
same,activation,[12],17.3% (active)
same,outcome,[13],inactive
same,outcome,[14],inactive
same,outcome,[15],inactive
same,outcome,[16],inactive
Cc1ccc(Cl)cc1NC(=O)CNCC(c1ccccc1)N(C)C (stereo not given),outcome,[1],inactive
same,outcome,[2],inactive
same,outcome,[3],inactive
same,outcome,[4],inactive
same,outcome,[5],inactive
same,outcome,[6],inactive
same,outcome,[7],inactive
same,outcome,[8],inactive
same,outcome,[9],inactive
same,activation,[10],47.5% (active)
same,outcome,[11],inactive
same,outcome,[12],inactive
same,outcome,[13],inactive
same,outcome,[14],inactive
same,outcome,[15],inactive
same,outcome,[16],inactive
O=C(c1sc2ccccc2c1Cl)N(Cc1cccs1)C1CCS(=O)(=O)C1 (stereo not given),activation,[1],265% (active)
same,activation,[2],79% (active)
same,outcome,[3],inactive
same,outcome,[4],inactive
same,outcome,[5],inactive
same,outcome,[6],inactive
same,outcome,[7],inactive
same,outcome,[8],inactive
same,outcome,[9],inactive
same,activation,[10],35% (active)
same,outcome,[11],inactive
same,activation,[12],12% (active)
same,outcome,[13],inactive
same,outcome,[14],inactive
same,outcome,[15],inactive
same,outcome,[16],inactive
CCOC(=O)C1(CCCc2ccccc2)CCN(Cc2cn(CC)nc2C)CC1,activation,[1],153% (active)
same,activation,[2],76% (active)
same,outcome,[3],inactive
same,outcome,[4],inactive
same,outcome,[5],inactive
same,outcome,[6],inactive
same,outcome,[7],inactive
same,outcome,[8],inactive
same,outcome,[9],inactive
same,activation,[10],84% (active)
same,outcome,[11],inactive
same,outcome,[12],inactive
same,outcome,[13],inactive
same,outcome,[14],inactive
same,outcome,[15],inactive
same,outcome,[16],inactive
CCn1c(N)[n+](CC(=O)Nc2ccc(SC(F)F)cc2)c2ccccc21,activation,[1],200% (active)
same,outcome,[2],inactive
same,outcome,[3],inactive
same,outcome,[4],inactive
same,outcome,[5],inactive
same,outcome,[6],inactive
same,outcome,[7],inactive
same,outcome,[8],inactive
same,outcome,[9],inactive
same,outcome,[10],inactive
same,outcome,[11],inactive
same,activation,[12],10.3% (active)
same,outcome,[13],inactive
same,outcome,[14],inactive
same,outcome,[15],inactive
same,outcome,[16],inactive
CCOC(=O)C1(CCOc2ccccc2)CCN(Cc2ccc(OC)c(O)c2)CC1,activation,[1],207% (active)
same,activation,[2],80% (active)
same,outcome,[3],inactive
same,outcome,[4],inactive
same,outcome,[5],inactive
same,outcome,[6],inactive
same,outcome,[7],inactive
same,outcome,[8],inactive
same,outcome,[9],inactive
same,activation,[10],66.5% (active)
same,outcome,[11],inactive
same,outcome,[12],inactive
same,outcome,[13],inactive
same,outcome,[14],inactive
same,outcome,[15],inactive
same,outcome,[16],inactive
Cc1cc(C)n(-c2nc(SCCN(C)C)c3c4c(sc3n2)CCCC4)n1,activation,[1],162% (active)
same,outcome,[2],inactive
same,outcome,[3],inactive
same,outcome,[4],inactive
same,outcome,[5],inactive
same,outcome,[6],inactive
same,outcome,[7],inactive
same,outcome,[8],inactive
same,outcome,[9],inactive
same,outcome,[10],inactive
same,outcome,[11],inactive
same,outcome,[12],inactive
same,outcome,[13],inactive
same,outcome,[14],inactive
same,outcome,[15],inactive
same,outcome,[16],inactive
CC1CCCCN1S(=O)(=O)c1ccc(C(=O)N(CCCN(C)C)c2nc3ccc(Br)cc3s2)cc1 (stereo not given),outcome,[1],inactive
same,outcome,[2],inactive
same,outcome,[3],inactive
same,outcome,[4],inactive
same,outcome,[5],inactive
same,outcome,[6],inactive
same,outcome,[7],inactive
same,outcome,[8],inactive
same,outcome,[9],inactive
same,outcome,[10],inactive
same,outcome,[11],inactive
same,activation,[12],21% (active)
same,outcome,[13],inactive
same,outcome,[14],inactive
same,activation,[15],14.9% (active)
same,outcome,[16],inactive
